Screens deposited in PubChem by several laboratories.
Rows were chosen to be rich in hits. Some 2.3% of all compounds tested hit in one or more screens of this group.
SENP8 block-1: SENP8 protease inhibitors, primary screen, biochemical, luminescence. 330,000 tested, 1.2% active. purified SENP8, Z-RLRGG-aminoluciferin cleavage. AID 2540, 2010. inhibition, % at 10 µM; in the data active = inhibition above about 50%
HSP90 refold inh: HSP90 inhibitors, primary screen, cell lysate, luminescence; Rabbit reticulocyte lysate, luciferase refolding luminescence, 3 h; inhibition, % at 5.6 µM; 290,000 tested, 0.91% active;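 active = inhibition above the screen-wide mean plus 3 SD, computed separately per campaign, cut at about 16% in these data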;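 note: 0% = DMSO wells and 100% = 60 µM geldanamycin wells; inhibitors lower the luminescence because luciferase stays unfolded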
SENP7 inh: SENP7 protease inhibitors, primary screen, biochemical, luminescence, uHTS; Sentrin-specific protease 7 (Homo sapiens), Q9BQF6; recombinant SENP7, Z-RLRGG-aminoluciferin luminescence, 40 min; inhibition, % at 5 µM; 330,000 tested, 1.5% active; AID 434973, 2010;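 active = inhibition above about 50% at the single test dose, limit read from the data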;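 note: plate controls were DMSO with enzyme for no effect and no enzyme buffer wells for full effect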
SENP6 block: SENP6 protease inhibitors, primary screen, biochemical, luminescence, uHTS; Sentrin-specific protease 6 (Homo sapiens), Q9GZR1; AID 2599, 2010; inhibition, % at 10 µM; Recombinant SENP6 catalytic domain, aminoluciferin luminescence; 330,000 tested, 1.8% active;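 active = inhibition above about 50% at the single tested dose, limit read from the data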;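 note: plate controls were DMSO wells with enzyme for no effect and DMSO wells lacking enzyme for full effect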
Target sequence (Q9GZR1 628-1112 limits assumed): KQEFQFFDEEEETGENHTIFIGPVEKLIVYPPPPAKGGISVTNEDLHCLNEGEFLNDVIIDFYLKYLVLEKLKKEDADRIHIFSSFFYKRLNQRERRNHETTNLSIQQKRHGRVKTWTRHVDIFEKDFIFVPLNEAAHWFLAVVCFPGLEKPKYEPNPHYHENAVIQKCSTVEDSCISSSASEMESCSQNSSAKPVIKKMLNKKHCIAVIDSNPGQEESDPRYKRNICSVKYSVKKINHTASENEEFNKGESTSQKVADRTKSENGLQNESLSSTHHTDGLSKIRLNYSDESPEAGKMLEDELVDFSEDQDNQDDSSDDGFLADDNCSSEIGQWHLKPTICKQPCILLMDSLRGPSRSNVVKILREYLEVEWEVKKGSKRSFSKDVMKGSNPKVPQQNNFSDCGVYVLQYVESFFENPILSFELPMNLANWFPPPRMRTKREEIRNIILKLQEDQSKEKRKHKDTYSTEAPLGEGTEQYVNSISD
SENP8 block-2: human SENP8 protease inhibitors, primary screen, biochemical, fluorescence, Nedd8 protein substrate, uHTS. Sentrin-specific protease 8 (Homo sapiens), Q96LD8. recombinant SENP8. inhibition, % at 20 µM. 360,000 tested, 0.64% active; in the data active = inhibition mostly above about 40%, no sharp cut-off; inactive = mostly below about 27%
LGR2 antag: inhibitors of bursicon-induced LGR2 CRE-luciferase signal, primary screen, cell-based, HEK293, CRE-luciferase reporter, bursicon stimulation; bursicon-stimulated, 4 h; Drosophila bursicon receptor LGR2 (rickets); AID 720647, 2013; 380,000 tested, 0.35% active; inhibition, % at 9.99 µM;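 active = drop in luminescence signal, shown as inhibition above about 50% in the replicate tests, limit read from the data, passing the limit was not always enough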;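 note: agonist challenge used bursicon conditioned medium at about half maximal strength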
SENP8 conf: SENP8 protease inhibitors, retest, confirmation, biochemical, luminescence, single concentration | shares compounds with SENP7 inh | Recombinant SENP8, Z-RLRGG-aminoluciferin luminescence, 60 min | inhibition, % at 12.5 µM | 6,200 tested, 40% active;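 active = mean inhibition across replicates above about 50%, limit read from the data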
SENP6 conf: SENP6 protease inhibitors, confirmation, biochemical, luminescence, single concentration; shares compounds with SENP7 inh; inhibition, % at 12.5 µM; AID 488915, 2010; 6,200 tested, 58% active; recombinant SENP6, Z-RLRGG-aminoluciferin luminescence
SENP7 confirm: SENP7 protease inhibitors, retest, confirmation, biochemical, luminescence, single concentration; shares compounds with SENP7 inh; recombinant SENP7, Z-RLRGG-aminoluciferin luminescence, 40 min; inhibition, % at 12.5 µM; 6,200 tested, 69% active; AID 488917, 2010
Casp3 SENP sel: caspase-3 protease inhibitors, confirmation, selectivity assay for SENP inhibitor project, biochemical, single concentration | inhibition, % at 12.5 µM | shares compounds with SENP7 inh | AID 488918, 2010 | purified caspase-3, Z-DEVD-aminoluciferin luminescence, 60 min | 6,200 tested, 60% active;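 active = mean inhibition above about 50%, limit read from the data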;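 note: plate controls were enzyme with DMSO for no effect and wells without caspase-3 for full effect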
SENP luc ctr: interferes with luciferase luminescence in SENP counter-screen; shares compounds with SENP7 inh; Pre-incubated SENP8/Z-RLRGG-aminoluciferin, luciferase luminescence interference; 6,200 tested, 39% active; inhibition, % at 12.5 µM;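 active = mean inhibition above about 50% when retested at one dose, limit read from the data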;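 note: plate controls were DMSO wells with completed reaction for no effect and substrate without enzyme for full effect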
* hit, by the source's call; · = no result shown.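 Rule for the calls, unless noted: active = mean inhibition above about 50% in the one-dose retest (limit read from the data); inactive = the rest.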

SMILES	SENP8 block-1	HSP90 refold inh	SENP7 inh	SENP6 block	SENP8 block-2	LGR2 antag	SENP8 conf	SENP6 conf	SENP7 confirm	Casp3 SENP sel	SENP luc ctr
O=C(c1cnn(-c2cccc(F)c2)c1)c1ccccc1O	58*	-7	68*	71*	12	-41	16	72*	84*	56*	12
CCCOc1ccc(C(=O)Nc2ccc3c(c2)OCO3)cc1	71*	4	89*	82*	8	-116	14	73*	80*	84*	19
COc1ccc(S(=O)(=O)Nc2cccc3c2O[C@@H](CN(C)C(=O)Nc2ccc4c(c2)OCO4)[C@@H](C)CN([C@H](C)CO)C3=O)cc1	·	·	·	·	·	22	·	·	·	·	·
O=c1c2ccccc2sc2ccc(C#CC3(O)CCCCC3)cc12	96*	·	97*	98*	-260	100*	97*	99*	102*	97*	44
Cc1ccc(NC2CNC(=O)NC2=O)cc1C (stereo not drawn)	·	·	·	·	7	4	·	·	·	·	·
O=C(Nc1ccc2c(c1)CCC2)Nc1ccccc1F	92*	9	99*	96*	5	-111	69*	95*	102*	92*	76*
C[C@H]1CN([C@@H](C)CO)C(=O)c2cc(-c3cccnc3)cnc2O[C@H]1CN(C)C(=O)Cc1cccnc1	·	·	·	·	·	-3	·	·	·	·	·
O=C(Nc1cc([N+](=O)[O-])ccc1O)c1cccc(C(=O)Nc2cc([N+](=O)[O-])ccc2O)c1	·	2	·	·	-15	6	·	·	·	·	·
O=C1C(=Cc2cccs2)CCc2ccccc21	·	·	·	·	·	-1	·	·	·	·	·
C[C@H]1CCCCO[C@@H](CN(C)C(=O)C2CCCCC2)[C@@H](C)CN([C@@H](C)CO)C(=O)c2cc(N(C)C)ccc2O1	·	·	·	·	·	-13	·	·	·	·	·
Cc1ccc(-c2nc3cc(N)ccc3o2)cc1	75*	9	90*	88*	-260	·	2	86*	97*	82*	58*
CCOC(=O)CNc1ccc2c(c1)OCO2	4	1	-1	59*	1	·	13	12	8	2	-3
COc1cccc(C(=O)N/N=c2\sc3ccccc3n2C)c1	-3	5	4	1	17	-24	·	·	·	·	·
CCCNC(=O)N1[C@H](CO)[C@H](c2ccc(C3=CCCCC3)cc2)[C@@H]1CNC(C)C	·	·	·	·	·	23	·	·	·	·	·
O=C(O)c1ccc(-n2cc(C(=O)c3ccccc3O)cn2)cc1	78*	-2	78*	84*	12	1	81*	79*	93*	91*	85*
Cc1ccc(S(=O)(=O)N(C)C[C@H]2Oc3ccc(NC(=O)Cc4cn(C)c5ccccc45)cc3CC(=O)N([C@H](C)CO)C[C@H]2C)cc1	·	·	·	·	·	-7	·	·	·	·	·
CO[C@@H]1CN(C)C(=O)c2ccc(NC(=O)c3ccc(F)cc3)cc2OC[C@@H](C)N(C)C[C@@H]1C	·	·	·	·	·	-28	·	·	·	·	·
O=C(O)c1ccnc(SCC(=O)c2ccccc2)c1	10	-5	26	61*	0	·	0	-3	26	48	23
O=C(Nc1cccc(-c2nn[nH]n2)c1)c1ccc(Cl)s1	22	-1	16	51*	2	-11	42	36	72*	35	58*
O=C(COc1ccccc1Cl)Nc1ccc(Cl)cn1	38	-1	48	74*	4	·	24	61*	86*	60*	6
COC(=O)C[C@@H]1CC[C@H]2[C@@H](COc3ccc(NC(=O)Nc4cc(C)cc(C)c4)cc3C(=O)N2C)O1	·	·	·	·	·	-6	·	·	·	·	·
O=C(N[C@H]1CC[C@@H](CCn2cc(C3(O)CCCC3)nn2)O[C@H]1CO)C1CCC1	·	·	·	·	·	-8	·	·	·	·	·
O=[N+]([O-])c1ccc(NN=Cc2cccc3ccccc23)nc1	·	·	·	·	-270	-24	·	·	·	·	·
CCOC(=O)c1sc(N2N=C(C)C(N=Nc3cccc(C)c3)C2=O)nc1C (stereo not drawn)	0	1	3	-6	17	-3	·	·	·	·	·
Cc1cc(C(=O)COC(=O)c2ccccc2O)c(C)n1CC1CCCO1 (stereo not drawn)	95*	·	97*	97*	-21	100*	98*	99*	102*	88*	56*
SMILES	SENP8 block-1	HSP90 refold inh	SENP7 inh	SENP6 block	SENP8 block-2	LGR2 antag	SENP8 conf	SENP6 conf	SENP7 confirm	Casp3 SENP sel	SENP luc ctr
CCc1ccc(C(=O)NNc2ccc(F)cc2F)cc1	-4	3	10	-3	6	4	·	·	·	·	·
COc1cccc(C#Cc2ccc([C@H]3[C@H](CO)N4C(=O)CN(C(=O)C5CC5)C[C@@H]34)cc2)c1	·	·	·	·	·	-2	·	·	·	·	·
N#Cc1sc2nc(-c3ccccc3)cc(-c3ccco3)c2c1N	93*	9	37	86*	-235	·	4	30	3	13	3
O=C(COC(=O)c1cccnc1Cl)c1ccc(OC(F)F)cc1	71*	-4	86*	24	8	6	-2	77*	97*	89*	78*
O=C(c1ccccc1)c1coc2c1C(=O)c1ccccc1C2=O	33	7	18	85*	52*	-5	23	75*	48	14	15
O=C(Nc1nc2ccccc2s1)c1cnccn1	93*	6	8	97*	10	·	6	56*	76*	79*	40
CCc1cccc(NC(=O)c2cnn(-c3ccccc3)c2C)c1	83*	6	85*	90*	11	-17	2	87*	98*	81*	81*
O=C(C[C@H]1C=C[C@@H](NC(=O)CC2CC2)[C@@H](CO)O1)NCc1ccc(-c2ccccc2)cc1	·	·	·	·	·	-7	·	·	·	·	·
Cc1ccc(NC(=O)c2cnn(-c3ccccc3)c2C)cc1	46	11	67*	66*	13	45	67*	64*	89*	70*	20
COc1cc(OC)cc(-c2nc3ccccc3s2)c1	81*	-1	91*	4	-63	-41	92*	93*	100*	82*	77*
